Experimental data published in the supplement of paper PMC10127200.
Structures can show the parent of a compound that is named as a salt.

What was measured:
Test in all cases: Euclidean distance of Cell Painting phenotypic profile (signed KS, 77 features) to DMSO centroid (dimensionless distance); 5 or 10 uM (library dependent); higher = stronger phenotypic change vs DMSO (phenoactivity)
Details in all cases: 48 h
786-O = test system: 786-O
Procedure, shortened: (§1)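 Stained cells were imaged confocally at 20X with 9 fields per well, after 48 h of exposure to library compounds at 10 or 5 uM (set by library; 0.1% DMSO final). The cells were five cancer lines and a healthy fibroblast line. From the images, Harmony extracted 77 features, each expressed as a signed Kolmogorov-Smirnov statistic relative to same-plate vehicle wells. Phenoactivity is measured as Euclidean distance to the median vehicle profile, using plate-position-corrected, correlation-weighted profiles averaged across replicates at the top dose.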

A549 = test system: A549
Procedure, shortened: as §1

DU145 = test system: DU145
Procedure, shortened: as §1

FB = test system: FB
Procedure, shortened: as §1

HEPG2 = test system: HEPG2
Procedure, shortened: as §1

OVCAR4 = test system: OVCAR4
Procedure, shortened: as §1

CCCCCCCCCCCCCCCCCCOCC(O)CO (configuration not stated) [Batyl alcohol]
Euclidean distance (786-O): 0.871
Euclidean distance (A549): 0.609
Euclidean distance (DU145): 0.705
Euclidean distance (FB): 1.18
Euclidean distance (HEPG2): 0.262
Euclidean distance (OVCAR4): 0.921

Cc1ccsc1/C=C/C1=NCCCN1C [Morantel tartrate]
Euclidean distance (786-O): 0.593
Euclidean distance (A549): 0.834
Euclidean distance (DU145): 0.571
Euclidean distance (FB): 1.19
Euclidean distance (HEPG2): 0.557
Euclidean distance (OVCAR4): 1.21

c1ccc([C@H]2CN3CCSC3=N2)cc1 [Levamisole hydrochloride]
Euclidean distance (786-O): 0.976
Euclidean distance (A549): 0.704
Euclidean distance (DU145): 1.37
Euclidean distance (FB): 0.953
Euclidean distance (HEPG2): 0.417
Euclidean distance (OVCAR4): 1.23

OC(CCN1CCCCC1)(c1ccccc1)C1CCCCC1 (configuration not stated) [Trihexyphenidyl hydrochloride]
Euclidean distance (786-O): 1.04
Euclidean distance (A549): 1.1
Euclidean distance (DU145): 0.794
Euclidean distance (FB): 0.849
Euclidean distance (HEPG2): 1.17
Euclidean distance (OVCAR4): 2.16

CCC1=C[C@@H]2CN(C1)Cc1c([nH]c3ccccc13)[C@@](C(=O)OC)(c1cc3c(cc1OC)N(C)[C@H]1[C@@](O)(C(=O)OC)[C@H](OC(C)=O)[C@]4(CC)C=CCN5CC[C@]31[C@@H]54)C2 [Vinorelbine Tartrate]
Euclidean distance (786-O): 3.19
Euclidean distance (A549): 3.7
Euclidean distance (DU145): 4.27
Euclidean distance (FB): 3.46
Euclidean distance (HEPG2): 2.97
Euclidean distance (OVCAR4): 3.03

CCCN1CCCC[C@H]1C(=O)Nc1c(C)cccc1C [Ropivacaine Mesilate]
Euclidean distance (786-O): 0.655
Euclidean distance (A549): 0.72
Euclidean distance (DU145): 1.14
Euclidean distance (FB): 0.717
Euclidean distance (HEPG2): 0.914
Euclidean distance (OVCAR4): 0.946

Cc1c(O)cccc1C(=O)N[C@@H](CSc1ccccc1)[C@H](O)CN1C[C@H]2CCCC[C@H]2C[C@H]1C(=O)NC(C)(C)C [Nelfinavir Mesylate]
Euclidean distance (786-O): 1.88
Euclidean distance (A549): 2.45
Euclidean distance (DU145): 1.22
Euclidean distance (FB): 1.59
Euclidean distance (HEPG2): 1.01
Euclidean distance (OVCAR4): 1.16

COc1cc2c(cc1OC)[C@@H]1Cc3ccc(OC)c(OC)c3CN1CC2 [Tetrahydropalmatine]
Euclidean distance (786-O): 0.584
Euclidean distance (A549): 0.856
Euclidean distance (DU145): 0.447
Euclidean distance (FB): 0.696
Euclidean distance (HEPG2): 0.585
Euclidean distance (OVCAR4): 0.757

C[C@@H](O)[C@@H]1NC(=O)[C@H](CCCCN)NC(=O)[C@@H](Cc2c[nH]c3ccccc23)NC(=O)[C@H](Cc2ccccc2)NC(=O)[C@@H](NC(=O)[C@H](N)Cc2ccccc2)CSSC[C@@H](C(=O)N[C@H](CO)[C@@H](C)O)NC1=O [Octreotide Acetate]
Euclidean distance (786-O): 1.6
Euclidean distance (A549): 1.39
Euclidean distance (DU145): 1.08
Euclidean distance (FB): 0.734
Euclidean distance (HEPG2): 0.782
Euclidean distance (OVCAR4): 1.45

C#Cc1cccc(Nc2ncnc3cc(OCCOC)c(OCCOC)cc23)c1 [Erlotinib]
Euclidean distance (786-O): 1.68
Euclidean distance (A549): 2.34
Euclidean distance (DU145): 1.94
Euclidean distance (FB): 3.62
Euclidean distance (HEPG2): 0.991
Euclidean distance (OVCAR4): 1.87

CC[C@H]1OC(=O)[C@H](C)[C@@H](O[C@H]2C[C@@](C)(OC)[C@@H](O)[C@H](C)O2)[C@H](C)[C@@H](O[C@@H]2O[C@H](C)C[C@H](N(C)C)[C@H]2O)[C@](C)(O)C[C@@H](C)CN(C)[C@H](C)[C@@H](O)[C@]1(C)O [Azithromycin Dihydrate]
Euclidean distance (786-O): 1.29
Euclidean distance (A549): 1.33
Euclidean distance (DU145): 1.5
Euclidean distance (FB): 1.18
Euclidean distance (HEPG2): 1.71
Euclidean distance (OVCAR4): 1.15

C[C@H]1CNC(=O)c2cnn3ccc(nc23)N[C@H](C)c2cc(F)ccc2O1
Euclidean distance (786-O): 4.06
Euclidean distance (A549): 4.83
Euclidean distance (DU145): 5.02
Euclidean distance (FB): 3.45
Euclidean distance (HEPG2): 2.14
Euclidean distance (OVCAR4): 4.45

O=C1Cc2cc(CCN3CCN(c4nsc5ccccc45)CC3)c(Cl)cc2N1 [Ziprasidone HCl]
Euclidean distance (786-O): 1.99
Euclidean distance (A549): 1.47
Euclidean distance (DU145): 1.15
Euclidean distance (FB): 1.3
Euclidean distance (HEPG2): 0.985
Euclidean distance (OVCAR4): 1.64

Cc1cnc(C(=O)NCCc2ccc(S(=O)(=O)NC(=O)NC3CCCCC3)cc2)cn1 [Glipizide]
Euclidean distance (786-O): 1.39
Euclidean distance (A549): 1.31
Euclidean distance (DU145): 0.684
Euclidean distance (FB): 1.1
Euclidean distance (HEPG2): 1.74
Euclidean distance (OVCAR4): 1.36

C=C1C(=O)[C@]23[C@H](O)[C@H]1CC[C@H]2[C@@]12CO[C@]3(O)[C@@H](O)[C@@H]1C(C)(C)CC[C@@H]2O [Oridonin]
Euclidean distance (786-O): 1.57
Euclidean distance (A549): 1.32
Euclidean distance (DU145): 1.1
Euclidean distance (FB): 1.01
Euclidean distance (HEPG2): 1.03
Euclidean distance (OVCAR4): 1.33

Clc1ccccc1C(c1ccccc1)(c1ccccc1)n1ccnc1 [Clotrimazole]
Euclidean distance (786-O): 2.01
Euclidean distance (A549): 1.31
Euclidean distance (DU145): 1.38
Euclidean distance (FB): 1.42
Euclidean distance (HEPG2): 1.76
Euclidean distance (OVCAR4): 1.64

NC(=O)c1ccccc1O [Salicylamide]
Euclidean distance (786-O): 1.39
Euclidean distance (A549): 1.58
Euclidean distance (DU145): 1.56
Euclidean distance (FB): 1.4
Euclidean distance (HEPG2): 0.71
Euclidean distance (OVCAR4): 2.3

O=c1c(O)c(-c2ccc(O)c(O)c2)oc2cc(O)cc(O)c12 [Quercetin Dihydrate]
Euclidean distance (786-O): 0.703
Euclidean distance (A549): 1.01
Euclidean distance (DU145): 0.731
Euclidean distance (FB): 0.799
Euclidean distance (HEPG2): 0.874
Euclidean distance (OVCAR4): 0.868

CNC(CC(=O)O)C(=O)O [NMDA (N-Methyl-D-aspartic acid)]
Euclidean distance (786-O): 0.691
Euclidean distance (A549): 1.26
Euclidean distance (DU145): 0.677
Euclidean distance (FB): 0.867
Euclidean distance (HEPG2): 0.901
Euclidean distance (OVCAR4): 0.706

CNc1ncc(-c2ccc3c(=O)c(C(=O)O)cn(C4CC4)c3c2C)cc1C [Ozenoxacin]
Euclidean distance (786-O): 1.31
Euclidean distance (A549): 0.846
Euclidean distance (DU145): 0.593
Euclidean distance (FB): 1.13
Euclidean distance (HEPG2): 1.01
Euclidean distance (OVCAR4): 0.85

CCOC(=O)c1ccc(N)cc1 [Benzocaine hydrochloride]
Euclidean distance (786-O): 0.675
Euclidean distance (A549): 0.334
Euclidean distance (DU145): 0.563
Euclidean distance (FB): 0.896
Euclidean distance (HEPG2): 0.264
Euclidean distance (OVCAR4): 0.998

Nc1cc(F)ccc1NC(=O)c1ccc(CNC(=O)/C=C/c2cccnc2)cc1 [Tucidinostat (Chidamide)]
Euclidean distance (786-O): 3.36
Euclidean distance (A549): 2.59
Euclidean distance (DU145): 2.35
Euclidean distance (FB): 3.31
Euclidean distance (HEPG2): 3.09
Euclidean distance (OVCAR4): 2.66
